The entries come from a sample that favours hits as a whole.
IDE exosite FP = exo-site inhibitors of human insulin-degrading enzyme | P14735 | purified IDE, FL-6b probe fluorescence polarization; hits give low values | z-score at 20 µM | actives 6.3% (n = 17,000) | AID 1259349;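 active = z-score of -3 or lower, meaning strong loss of probe binding signal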;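 also: His-tagged human IDE residues 42-1019 made in E. coli with 30 nM FL-6b probe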
Numbers without * were called inactive.

SMILES	IDE exosite FP
O=C(NC1CCCC1)N1CC(=O)N2[C@H](CO)[C@@H](c3ccc(-c4cccnc4)cc3)[C@H]2C1	-1.8
OC[C@H]1[C@@H](c2ccc(-c3ccccc3)cc2)[C@H]2CN(CCC(F)(F)F)CCCCN21	1.8
COc1ccccc1NC(=O)N1CC(=O)N2[C@H](CO)[C@H](c3ccc(C#Cc4ccccc4)cc3)[C@@H]2C1	-3
OC[C@@H]1[C@H](c2ccc(-c3ccccc3F)cc2)[C@@H]2CN(Cc3ccncc3)CCCCN12	-0.44
CCC(=O)N(CC)C[C@H]1[C@H](c2ccc(-c3ccccc3)cc2)[C@@H](CO)N1C(C)=O	1.9
CCS(=O)(=O)Nc1ccc2c(c1)C(=O)N(C)[C@H]1CC[C@@H](CC(=O)NCc3ccc(OC)cc3)O[C@H]1CO2	-0.028
N#C[C@H]1[C@H](c2ccccc2-c2ccccc2)[C@@H](CO)N1C(=O)Cc1ccncc1	1.5
COCC(=O)N1CCCCN2[C@@H](CO)[C@@H](c3ccc(C#Cc4ccc(OC)cc4)cc3)[C@@H]2C1	0.57
N#C[C@@H]1[C@H](c2ccccc2C2=CCCCC2)[C@@H](CO)N1C(=O)c1ccccn1	-0.91
CN(C)C(=O)c1cccc(-c2ccccc2[C@@H]2[C@@H](CO)N(C(=O)C3CCC3)[C@H]2C#N)c1	2.1
O=C(Nc1cc(F)ccc1F)N1CC(=O)N2[C@@H](CO)[C@H](c3ccc(-c4cccnc4)cc3)[C@@H]2C1	1.6
COc1ccc(S(=O)(=O)N2C[C@H](O)COC[C@@H]3O[C@@H](CC(=O)N[C@@H]4CCN(Cc5ccccc5)C4)CC[C@H]32)cc1	-1.6
Cc1ccccc1-c1ccc(C2[C@@H]3CN(C(=O)Nc4ccc(F)cc4)C[C@H]2N3)cc1 (stereo not given in full)	-11*
OC[C@H]1[C@H](c2ccc(-c3ccccc3F)cc2)[C@@H]2CN(Cc3cccnc3)CCCCN12	2.6
Cc1cccc(-c2ccc([C@H]3[C@@H](CO)N4CCCCN(C(=O)NC(C)C)C[C@@H]34)cc2)c1	-6*
COc1cccc(-c2ccc(C3[C@H]4CNC[C@@H]3N4C(=O)Nc3cc(F)ccc3F)cc2)c1 (stereo not given in full)	3.7
CCCN1[C@@H]2Cn3c(ccc(-c4ccccc4)c3=O)[C@H]1[C@@H](C(=O)NCC)[C@@H]2CO	0.53
COc1cccc(-c2ccc(C3[C@H]4CNC[C@@H]3N4C(=O)Nc3ccccc3F)cc2)c1 (stereo not given in full)	1.2
C[C@@H]1CN([C@H](C)CO)C(=O)c2cc(NS(=O)(=O)c3cn(C)cn3)ccc2O[C@H]1CN(C)S(=O)(=O)c1ccc(F)cc1	-4.5*
COCC(=O)N1CCCCN2[C@@H](CO)[C@@H](c3ccc(-c4cccc(C)c4)cc3)[C@@H]2C1	-6.7*
COc1ccc(-c2ccc([C@H]3[C@H](CO)N4C(=O)CN(C(=O)C5CC5)C[C@@H]34)cc2)cc1	-0.25
COc1ccccc1C#Cc1ccc([C@@H]2[C@H](CO)N3CCCCN(S(C)(=O)=O)C[C@@H]23)cc1	-18*
O=C(c1ccc2c(c1)OCO2)N1CC(=O)N2[C@H](CO)[C@H](c3ccc(C#Cc4ccccc4)cc3)[C@@H]2C1	-0.14
COc1ccc(NC(=O)N(C)C[C@H]2OCc3cnnn3CCCC(=O)N([C@@H](C)CO)C[C@@H]2C)c(OC)c1	-1.3
CS(=O)(=O)N1CCCCN2[C@H](CO)[C@H](c3ccc(C#Cc4ccccn4)cc3)[C@@H]2C1	1.3
SMILES	IDE exosite FP
O=C(c1ccc2c(c1)OCO2)N1C[C@@H]2N[C@H](C1)C2c1ccc(-c2ccccc2F)cc1 (stereo not given in full)	-2.8
COc1ccccc1NC(=O)N1CC(=O)N2[C@@H](CO)[C@@H](c3ccc(C#Cc4ccccc4)cc3)[C@@H]2C1	-0.76
COc1ccc(C#Cc2ccc([C@@H]3[C@@H](CO)N4C(=O)CN(C(=O)c5ccncc5)C[C@@H]34)cc2)cc1	0.51
O=C(NC1CCCCC1)N1C[C@@H]2N[C@H](C1)C2c1ccc(-c2ccc(F)cc2)cc1 (stereo not given in full)	2.2
COc1ccccc1-c1ccc([C@@H]2[C@H]3CN(S(=O)(=O)c4cn(C)cn4)CCCCN3[C@H]2CO)cc1	-8.4*
O=C(Cc1ccncc1)N1CC(=O)N2[C@H](CO)[C@H](c3ccc(C4=CCCC4)cc3)[C@@H]2C1	4
CO[C@@H]1CC[C@@H]2CCOc3c(C#N)cccc3C(=O)N(C)C[C@@H](OC)[C@@H](C)C(=O)N(C)C[C@@H]1O2	-0.16
COc1ccc2c3c(n(C)c2c1)[C@@H](CO)N(Cc1ccc(Cl)cc1)CC31CN(C(=O)NC(C)C)C1	0.21
COCC(=O)N1CCCCN2[C@H](CO)[C@H](c3ccc(-c4ccccc4)cc3)[C@H]2C1	-0.28
Cc1cccc(-c2ccc(C3[C@@H]4CNC[C@H]3N4)cc2)c1 (stereo not given in full)	0.37
CN1C(=O)c2cc(NS(C)(=O)=O)ccc2OC[C@@H]2O[C@H](CC(=O)N3CCOCC3)CC[C@H]21	0.59
C[C@@H](O)C#Cc1ccc([C@H]2[C@@H](CO)N3CCCCN(S(=O)(=O)c4ccccc4)C[C@H]23)cc1	-0.13
CO[C@@H]1CN(C)C(=O)c2cc(NS(=O)(=O)c3cccc(Cl)c3)ccc2OC[C@@H](C)NC[C@H]1C	-0.92

Assay outcomes from PubChem BioAssay.
